Rhodamine fluor: qHTS Assay for Spectroscopic Profiling in Rhodamine Spectral Region. Rhodamine-region fluorescence, 547/598 nm, Tris buffer; active compounds read high. max dye-equivalent concentration, M. actives 0.05% (n = 59,000). AID 594, 2007; in the data active means max dye-equivalent concentration above about 11 nM; inconclusive means between about 1.1 nM and that limit
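Compounds in 100 mM Tris buffer, pH 8.0, were incubated 15 min at room temperature, then read at 547 nm excitation and 598 nm emission. Fluorescence was normalized against a per-plate six-point rhodamine standard curve as dye-equivalent concentration.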
Resorufin fluor: qHTS Assay for Spectroscopic Profiling in Resorufin Spectral Region; Compound fluorescence, resorufin region 547/598 nm, buffer; active compounds read high; max dye-equivalent concentration, M; actives 0.04% (n = 59,000)
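Compounds in 100 mM Tris, pH 8.0, incubated 15 min at room temperature, then fluorescence read at 547 nm excitation/598 nm emission. Signal converted to dye-equivalent concentration via an on-plate six-point resorufin standard curve, per compound concentration.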
A647 fluor: qHTS Assay for Spectroscopic Profiling in A647 Spectral Region. Compound fluorescence, A647 channel (570/671 nm), Tris buffer. max dye-equivalent concentration, M. 59,000 tested, under 10 active. AID 592, 2007;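 further: values scaled relative to a standard on each plate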
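Spectral profiling of library compounds in pH 8.0 Tris: 15 min room-temperature incubation, single ex/em pair (570/671 nm), response normalized to Alexa 647 equivalents.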
Fluorescein fluor: qHTS Assay for Spectroscopic Profiling in Fluorescein Spectral Region. Compound autofluorescence, 480/540 nm, fluorescein-equivalent; active compounds read high. actives 0.91% (n = 59,000). max fluorescein-equivalent concentration, M; in the data active means max fluorescein-equivalent concentration above about 10 nM; inconclusive means between about 1.1 nM and that limit
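Normalized response (dye-equivalent concentration) derives from comparing each well's 540 nm emission, under 480 nm excitation, with plate-resident fluorescein standards. Compounds were held in 100 mM Tris, pH 8.0, for 15 min at room temperature.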
A488 fluor: qHTS Assay for Spectroscopic Profiling in A488 Spectral Region | compound autofluorescence, A488 spectral region, dye equivalency; Compound Type: qHTS ECL - MLSMR | max dye equivalency, M | actives 0.1% (n = 59,000) | AID 591, 2007
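Spectroscopic profiling in the A488 region: compounds in pH 8.0 Tris (100 mM), 15 min RT, CCD imaging with 480 nm excitation and 540 nm emission; responses normalized against A488 dye standards.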
Texas Red fluor: qHTS Assay for Spectroscopic Profiling in Texas Red Spectral Region | Compound fluorescence, Texas Red channel, 547/618 nm; active compounds read high | max dye-equivalent concentration, M | actives 0.06% (n = 59,000); in the data active means max dye-equivalent concentration above about 10 nM; inconclusive means between about 1.1 nM and that limit
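Spectral interference profiling: each compound concentration's relative fluorescence, read with a 547 nm excitation and 618 nm emission filter pair, was normalized to a per-plate Texas Red standard curve.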
* = called active by the depositor; i = inactive; ? = inconclusive. Rows were chosen to be rich in hits. Some 0.95% of all compounds tested hit in one or more screens of this group. Unless noted, how the calls were made is not given here.

SMILES | Rhodamine fluor | Resorufin fluor | A647 fluor | Fluorescein fluor | A488 fluor | Texas Red fluor
CC(=O)O[C@@H]1C[C@]2(C)[C@H](C[C@@H](O)[C@H]3[C@@]4(C)CC[C@@H](O)[C@@H](C)[C@@H]4CC[C@@]32C)/C1=C(\CCC=C(C)C)C(=O)O | i | i | 2.7e-09 | i | i | i
CCOC(=O)SC1=N/C(=C\c2ccc(N(C)C)cc2)C(=O)S1 | i | i | 1e-09 | 1e-08M* | i | i
CCCOc1ccc(-c2nnc(-c3ccncc3)o2)cc1 | i | i | 5.9e-08 | ? | i | i
CCN(CC)c1ccc2c(c1)OC(N)=C(C#N)C2c1cccnc1 (configuration not stated) | i | i | 1.3e-08 | 4.8e-08M* | ? | i
CCOC(=O)c1cnn2c(C(F)(F)F)cc(-c3ccco3)nc12 | i | i | 1e-09 | i | i | i
CCOC(=O)c1cc2c(=O)n3ccccc3nc2n(Cc2ccc(Cl)cc2)c1=N | i | i | 1e-09 | 3.4e-07M* | 2.6e-08M* | i
O=c1[nH]c(SCc2cccc([N+](=O)[O-])c2)nc2nc[nH]c12 | i | i | 2.1e-08 | i | i | i
COc1ccc(N=c2oc3cc(O)ccc3cc2C(=O)NCC2CCCO2)cc1 (configuration not stated) | i | i | 1.4e-09 | i | i | i
CN[C@H]1[C@H](O)[C@@H](O[C@@H]2[C@H](O)[C@@H](O[C@H]3OC(CN)=CC[C@H]3N)[C@@H](N)C[C@H]2N)OC[C@@]1(C)O | i | i | 1e-09 | ? | i | i
CC(=O)N1CC=C2C(C#N)=C(N)C(C#N)(C#N)[C@H](c3ccoc3)[C@H]2C1 | i | i | 6.1e-08 | 3.1e-08M* | i | i
O=C1c2ccccc2C(=O)N1CCC(=O)N1CCCc2ccccc21 | i | i | 1.7e-08 | i | i | i
CCN(CC)C[C@@H](O)c1ccc2ccc3ccccc3c2c1 | i | i | 8.5e-09 | i | i | i
O=C(c1cccc(F)c1)N1CCC2(CCCN(c3cccc(-c4ccccc4)c3)C2)CC1 | i | i | 1e-09 | ? | i | i
Cc1ccc(C2NC(=O)c3c(sc4c3CCN(C)C4)N2)s1 (configuration not stated) | i | i | 4.5e-08 | 1.6e-08M* | i | i
N#CC1=C(N)SC(N)=C(C#N)C1c1c(Cl)cccc1Cl | i | i | 8e-09 | i | i | i
O=C(NCc1ccc(F)cc1)C1CCN(C(=O)NCc2ccccc2)CC1 | i | i | 1e-09 | 1e-08M* | i | i
COCCNc1cc(-c2ccccc2C)ncn1 | i | i | 1e-09 | i | i | i
CC(C)[C@H](CO)Nc1nc(Nc2cccc(Cl)c2)c2ncn(C(C)C)c2n1 | i | i | 3.6e-08 | ? | i | i
COc1cccc(Nc2ncc3nc(-c4ccc(Cl)cc4)c(=O)n(C[C@H]4CCCO4)c3n2)c1 | i | i | 1e-09 | i | i | i
N=c1oc2c3c4c(cc2cc1C(=O)Nc1ccccc1)CCCN4CCC3 | ? | i | 4.8e-08 | 4.7e-07M* | 2.5e-08M* | ?
CCOC(=O)c1c2c(n3ccccc13)C(=O)c1ccccc1C2=O | i | i | 1e-09 | ? | i | i
O=C1NC(c2ccccn2)Nc2sc3c(c21)CCC3 (configuration not stated) | i | i | 9.1e-09 | i | i | ?
COCCNC(=O)c1cc2c(=O)n3cccc(C)c3nc2n(Cc2ccncc2)c1=N | i | i | 1.6e-08 | i | i | i
Cc1ccc(N2C(=O)[C@@H]3[C@H](C2=O)C2c4ccccc4C=CN2[C@@H]3C(=O)c2ccco2)cc1 (some centres not stated) | i | i | 1e-09 | 1.1e-08M* | i | ?
CN1CCc2c(sc3c2C(=O)NC(c2ccccn2)N3)C1 (configuration not stated) | ? | ? | 4.8e-08 | 5.6e-08M* | ? | 1.2e-08M*
SMILES | Rhodamine fluor | Resorufin fluor | A647 fluor | Fluorescein fluor | A488 fluor | Texas Red fluor
O=C(c1ccncc1)N1CCC[C@@]2(CCN(c3ccncc3)C2)C1 | i | i | 6.6e-09 | i | i | i
CC(C)C1Cc2c(C#N)c(N)sc(=S)c2CO1 (configuration not stated) | i | i | 3.9e-09 | 1.3e-08M* | i | i
CCOC(=O)CNC(=O)c1cc(-c2ccc3c(c2)OCCO3)oc1C | i | i | 5.5e-09 | 4.5e-08M* | ? | i
CC(C)OC(=O)c1nn2c(C(F)(F)F)cc(-c3ccc(Br)o3)nc2c1Br | i | i | 5.3e-08 | 1.6e-08M* | i | i
CN(C)CCCNc1cc(O)c2c(c1O)C(=O)c1ccccc1C2=O | 1.8e-08M* | 1.3e-08M* | 5e-09 | ? | i | 4.6e-08M*
CN(C)c1ccc(N=Cc2nc(-c3ccccc3)oc2O)cc1 | i | i | 1e-09 | 4.5e-08M* | ? | i
c1ccc(CCNc2ncnc3c2nnn3Cc2ccccc2)cc1 | i | i | 2.6e-09 | 1.2e-08M* | i | i
Cc1ccc(N2C(=O)c3cccc4c(N5CCN(C)CC5)ccc(c34)C2=O)c2cccnc12 | i | i | 1e-09 | 2.6e-08M* | ? | i
COc1ccc(-c2nc3cnc(N4CCN(C)CC4)nc3n(CCC#N)c2=O)cc1 | i | i | 1.1e-09 | i | i | i
COc1ccc(CC[N@+]2(C)COc3cc4oc(=O)cc(C)c4cc3C2)cc1OC | i | i | 8.3e-09 | ? | i | i
O=C(O)CCc1c2ccc(=O)c(O)c-2oc2c(O)c(O)ccc12 | i | i | 1e-09 | 1.1e-08M* | i | i
Cc1ccc(C2NC(=O)c3c(sc4c3CCN(C)C4)N2)o1 (configuration not stated) | i | i | 4e-08 | 1.2e-08M* | i | i
CCCCNc1c(CN)cnc2cc(Cl)ccc12 | i | i | 1e-09 | ? | i | i
COc1cc(N2C(=O)NC3CC2(C)Oc2ccccc23)cc(OC)c1OC (configuration not stated) | i | i | 4.2e-08 | i | i | i

Bioassay records: PubChem, National Center for Advancing Translational Sciences (NCATS)
